# A selection: hits, their analogues and other compounds. The true share with any hit is near 2.4%.
# D2 ag-1: HTS Assay for Allosteric Agonists of the Human D2 Dopamine Receptor: Primary Screen for Agonists; 0.53% of 340,000 active; activation, % at 2 µM; HEK293 T-REx D2 cells, calcium flux agonist mode; AID 485358, 2010; D(2) dopamine receptor (Homo sapiens), P14416;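 active means activation over 3 SD above normal in the single-dose calcium agonist read, cut at about 30% in these data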; further: 0% is about no effect
# Target sequence (P14416 whole entry, looked up): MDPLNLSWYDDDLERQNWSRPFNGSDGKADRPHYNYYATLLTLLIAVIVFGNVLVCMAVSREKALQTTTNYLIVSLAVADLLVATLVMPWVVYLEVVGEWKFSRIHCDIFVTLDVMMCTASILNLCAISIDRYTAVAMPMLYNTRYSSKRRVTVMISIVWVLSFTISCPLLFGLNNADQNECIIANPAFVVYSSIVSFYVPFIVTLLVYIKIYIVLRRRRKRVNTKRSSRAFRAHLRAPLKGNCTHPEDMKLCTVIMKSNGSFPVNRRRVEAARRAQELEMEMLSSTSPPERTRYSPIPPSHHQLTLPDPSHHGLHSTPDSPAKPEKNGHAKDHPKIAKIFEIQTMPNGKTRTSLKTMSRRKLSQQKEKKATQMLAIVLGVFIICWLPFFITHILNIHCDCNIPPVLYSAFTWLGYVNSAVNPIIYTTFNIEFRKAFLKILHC
#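 Agonism is scored from calcium flux in a force-coupled, inducible HEK293 cell line expressing D2, read kinetically for 180 s after compound addition against dopamine controls.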
# D2 PAM-1: Beta-Arrestin HTS for Positive Allosteric Modulators of the Human D2 Dopamine Receptor: Potentiators; D(2) dopamine receptor (Homo sapiens), P14416; DiscoveRx D2 beta-arrestin cells, luminescence, 90 min; 100% = 57 uM dopamine signal; potentiation, % (no concentration beside the values); 0.23% of 360,000 active; AID 624464, 2012; in the data active means potentiation above about 50%
#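 D2 cells co-treated with compound plus 50 nM dopamine (EC20) for 90 min at 37 deg C to detect potentiation. Beta-arrestin recruitment was read as enzyme-fragment luminescence after 1 h at ambient temperature. Full response was set by 57 uM dopamine.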
# D2 antag: HTS Assay for Allosteric Antagonists of the Human D2 Dopamine Receptor: Primary Screen for Antagonists; D(2) dopamine receptor (Homo sapiens), P14416; HEK293 TREx D2 cells, calcium flux, dopamine EC80; inhibition, % at 10 µM; 2% of 340,000 active; AID 485344, 2010; in the data active means inhibition above about 30%; inactive means below that, where a call was filed; further: 0% is about no effect
#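 HEK293 T-REx D2 cells, tet-induced, calcium dye no-wash. Cpd pintool add, 180 s kinetic, then EC80 DA, 180 s kinetic. Ca flux read.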
# D2 PAM-2: HTS Assay for Positive Allosteric Modulators of the Human D2 Dopamine Receptor: Primary Screen for Potentiators | HEK293 T-REx D2, calcium flux, EC20 dopamine potentiation | 0.34% of 340,000 active | D(2) dopamine receptor (Homo sapiens), P14416 | AID 485347, 2010 | potentiation, % at 10 µM;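 active means potentiation over 3 SD above the plate norm, cut at about 30% in these data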; further: 0% is about no effect
#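 Using a no-wash calcium dye in inducible, force-coupled HEK293 Trex cells expressing D2, we tracked fluorescence each second for 180 s after compound, then for 180 s after EC20 dopamine to detect augmented signalling.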
# D2 ag-2: Beta-Arrestin HTS for Positive Allosteric Modulators of the Human D2 Dopamine Receptor: Agonists; activation, % (test concentration not listed); D(2) dopamine receptor (Homo sapiens), P14416; DiscoveRx PathHunter D2 beta-arrestin, luminescence, 90 min; 100% = 57 uM dopamine signal; 0.084% of 360,000 active; AID 624465, 2012; in the data active means activation above about 40%
#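 DiscoveRx PathHunter D2 beta-arrestin cells (2,100/well) attached overnight, then compound-stimulated 90 min at 37 C in HBSS/10 mM HEPES/0.1% Tween-20 buffer; beta-galactosidase complementation read by luminescence after 1 h at ambient temperature. Dopamine 57 uM final (EC100) as control.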
# The depositor's hits bear a star; ? = inconclusive; nt = no result shown; ! = a repeat was not active.
SMILES,D2 ag-1,D2 PAM-1,D2 antag,D2 PAM-2,D2 ag-2
Cc1ccc(S(=O)(=O)C2(C(=O)NC3CCCCC3C)CC2)cc1 (stereo not given),-0.2,-6.5,5.1,-0.2,-1.2
CC(C)(CNC(=O)c1ccc(-c2ccccc2Cl)o1)N1CCOCC1,-0.9,-20.3,39.8*,-4.6,-4.3
CC(Nc1oc(-c2ccco2)nc1C#N)c1ccccc1 (stereo not given),-1.6,-21.6,-6.8,-1.1,-0.9
OC(COc1ccccc1)CN1CCC(Cc2ccccc2)CC1 (stereo not given),0.9,-36.5,74.4*,-25.7,-1.0
Cc1ccc(C(=O)OCC(=O)N(C)c2ccccc2)c(C)c1,-2.3,-11.6,-17.8,-3.8,-2.9
O=C1N[C@@H](Cc2cnc[nH]2)C(=O)N2CCC[C@@H]12,2.2,-4.8,45.2*,-1.1,-5.6
CCOC(=O)C1CCN(c2c(NCCN3CCN(c4ccccc4)CC3)c(=O)c2=O)CC1,36.8*,-6.7,-7.1,-18.5,-4.4
Cn1nc(-c2ccccn2)nc2c(=O)n(C)c(=O)nc1-2,2.5,-0.6,-8.4,6.6,7.7
CC(=O)OCC#CCSc1nnc(-c2cccc(Br)c2)o1,nt,nt,nt,-7.0,nt
COC(=O)c1ccc(NC(=S)N(Cc2cccnc2)Cc2ccco2)cc1,0.0,6.1,-4.8,12.2,7.3
C=CCc1ccc(OCC(O)CN2CCN(c3ccccc3OC)CC2)c(OC)c1 (stereo not given),-0.5,-12.0,7.3,6.9,5.3
COc1ccc(Cl)cc1CN1CCN(c2nc(C)cc(C)c2C#N)CC1,-0.4,-29.3,41.3*,-25.0,-2.7
Cn1c2ccccc2c2c(C(=O)N3CCN(c4cccc(Cl)c4)CC3)cn(C3CCCCC3)c(=O)c21,nt,nt,nt,-4.4,nt
CCCn1c2ccccc2c2cnn(CC(=O)NCCc3ccc(OCC)c(OCC)c3)c(=O)c21,-0.7,nt,nt,-20.4,nt
COC(=O)c1c(-c2cccs2)csc1NC(=O)COc1ccccc1,2.2,nt,nt,-1.7,nt
Cc1ccc(-n2c(CNc3ccc(F)cc3)nnc2SCC(=O)N2CCCC2)cc1,0.7,-19.5,30.1*,7.4,-2.8
Cc1ccc(Cl)cc1NC(=O)CSc1nc2c(c(=O)[nH]1)CN(Cc1ccccc1)CC2,-1.0,nt,nt,3.3,nt
Cc1cccc(N2CCN(C(=O)CCn3c(=O)[nH]c4ccsc4c3=O)CC2C)c1 (stereo not given),-2.1,?,-1.0,21.4,56.1*
COc1ccc(NC(=S)N2CCN(C(=O)c3ccco3)CC2)c(OC)c1,9.6,-10.7,1.8,-0.7,1.5
CC[C@H](C)[C@H](NC(=O)[C@H](Cc1ccc(O)cc1)NC(=O)[C@@H](N)C(C)C)C(=O)N[C@@H](Cc1cnc[nH]1)C(=O)N1CCC[C@H]1C(=O)N[C@@H](Cc1ccccc1)C(=O)O,1.6,-4.2,33.8*,7.3,5.9
O=C(NCCS(=O)(=O)N1CCN(c2ccc(F)cc2)CC1)c1cc(=O)c2ccccc2o1,0.5,nt,nt,8.5,nt
CC1Sc2ccc(S(=O)(=O)N3CCC(C(=O)Nc4cccc(Cl)c4)CC3)cc2NC1=O (stereo not given),0.8,-37.3,69.5*,-22.0,2.5
S=C(NCC1CCCO1)Nc1ccc(Nc2ccccc2)cc1 (stereo not given),0.8,-8.5,40.0*,-3.6,-1.4
Cc1oc(-c2cccc(C(F)(F)F)c2)nc1CN1CCC[C@H]1CO,-0.9,-13.0,70.3*,-27.5,-0.4
O=C(CNCc1ccco1)Nc1ccccc1-n1cccc1,-0.3,-3.6,38.0*,12.3,-0.3
SMILES,D2 ag-1,D2 PAM-1,D2 antag,D2 PAM-2,D2 ag-2
CCc1ccccc1NC(=O)CN(c1ccccc1OC)S(=O)(=O)c1ccc(C)cc1,2.2,nt,nt,-1.2,nt
COc1ccc(C(=O)NCC2OCCc3ccccc32)cc1OC (stereo not given),1.4,-7.8,3.9,-4.0,-2.0
COc1cc(NC(=O)Cn2ncc3c([nH]c4ccc(C)cc43)c2=O)cc(OC)c1OC,1.0,nt,nt,2.0,nt
CCn1c(CNC(=O)C23CC4CC(CC(C4)C2)C3)nnc1SCC(=O)Nc1nnc(C)s1,0.2,1.5,0.2,43.4*,-1.2
COc1ccc(CCNCC(=O)Nc2ccc(C)c(S(=O)(=O)N(C)C)c2)cc1,1.7,-16.8,32.8*,-5.1,-0.8
N#Cc1ccccc1NC(=O)C(=O)NCC(c1cccnc1)N1CCN(c2ccccc2)CC1 (stereo not given),0.3,nt,nt,-14.5,nt
CCCCC(=O)Nc1ccccc1C(=O)OCc1cc(=O)n2nc(C3CCCCC3)sc2n1,0.2,nt,nt,2.1,nt
CCN1CCN(CC(=O)Nc2ccc(Cl)c(S(=O)(=O)N(C)C)c2)CC1,-0.9,-17.6,4.8,1.0,-4.5
COc1ccc(CNC(=O)Cc2ccc(NC(=O)N3CCCCc4ccccc43)cc2)cc1,0.4,nt,nt,-6.2,nt
CC(=O)c1cccc(OCC(O)CNCC2CCCCC2)c1 (stereo not given),-0.3,-12.9,-14.2,-17.8,2.1
O=C(/C=C/c1cccs1)NC1CCCC1,-0.3,-7.7,4.9,20.1,-2.8
Cc1ccccc1-c1noc(-c2ccccc2OCC(=O)Nc2ccccc2[N+](=O)[O-])n1,-0.1,nt,nt,6.3,nt
COC(=O)c1cc2sc(Cl)cc2n1Cc1c(C)cc(C)cc1C,0.1,nt,nt,0.4,nt
CN(C)CCOC(c1ccc(Cl)cc1)c1ccccn1 (stereo not given),-0.7,-23.5,0.1,-9.7,97.9*!
CCc1cc(C(=O)NCC(c2cccs2)N2CCOCC2)sc1C (stereo not given),0.0,-37.5,31.4*,-5.3,-2.0
C=CCN1C(c2ccc(Br)cc2)=CS/C1=C(\C#N)c1nnc(N2CCOCC2)n1-c1ccccc1,nt,-9.5,nt,nt,0.9
COc1cc(C(=O)NC23CC4CC(CC(C4)C2)C3)cc(OC)c1OC,-0.1,-6.8,9.9,-8.8,-5.8
NC(=O)CN1CCN(c2ccccc2F)CC1,1.1,-20.6,25.7,-8.1,0.2
c1coc(CNC2CCCCC2)c1,-0.8,-1.6,-13.2,32.3*,-3.4
CCOC(=O)Cn1c(CN2CCN(c3cccc(Cl)c3)CC2)nc2c1c(=O)[nH]c(=O)n2C,-0.1,-7.3,30.5*,-25.0,-3.7
Cc1nn2c(C(F)(F)F)cc(-c3ccc(OC(C)C)cc3)nc2c1C#N,0.4,nt,nt,-2.8,nt
Cc1ccc2c(c1)sc1nc(-c3cc4ccccc4oc3=O)cn12,-0.1,nt,nt,-2.0,nt
O=C(COC(=O)c1ccc(Sc2ccccc2)c([N+](=O)[O-])c1)NC1CCS(=O)(=O)C1 (stereo not given),0.6,-11.6,32.2*,7.9,-0.7

# Compound activity deposited in PubChem by National Center for Advancing Translational Sciences (NCATS).
